Screens deposited in PubChem BioAssay by National Center for Advancing Translational Sciences (NCATS).
Shown are actives, neighbours in structure and some others; about 11% of the full set was active somewhere.
HPGD block: qHTS Assay for Inhibitors of HPGD (15-Hydroxyprostaglandin Dehydrogenase). purified HPGD, NADH fluorescence kinetic, PGE2 substrate. Potency, µM, for inactives: at the highest dose activity change, negative = inhibition, most hits filed as inhibitors. actives 4.3% (n = 150,000). AID 894, 2007; further: potency means the concentration at half of the fitted maximal effect
Target sequence (P15428 whole entry, looked up): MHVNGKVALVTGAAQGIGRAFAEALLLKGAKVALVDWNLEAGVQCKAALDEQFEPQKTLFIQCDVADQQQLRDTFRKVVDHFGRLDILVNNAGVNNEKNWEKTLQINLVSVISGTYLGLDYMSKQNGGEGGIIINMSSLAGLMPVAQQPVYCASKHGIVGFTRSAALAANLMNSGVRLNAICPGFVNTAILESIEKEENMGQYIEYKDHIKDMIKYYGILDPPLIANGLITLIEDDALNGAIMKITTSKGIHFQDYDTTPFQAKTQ
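20 nM HPGD preincubated 15 min at room temperature with compound in 50 mM Tris-HCl pH 8, 0.01% Tween 20. Started with 1 mM NAD+ and 30 uM prostaglandin E2; NADH fluorescence (360/450 nm) read 5 times over 30-s intervals, last minus first.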
ALDH1A1 inh: qHTS Assay for Inhibitors of Aldehyde Dehydrogenase 1 (ALDH1A1). Potency, µM (top dose mostly 75.3 µM), inactives show top-dose activity, negative = inhibition, most hits filed as inhibitors. actives 7.3% (n = 220,000). Purified ALDH1A1, NADH fluorescence, propionaldehyde substrate. Aldehyde dehydrogenase 1A1 (Homo sapiens), P00352;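 further: potency means the concentration at half of the fitted maximal effect; plate controls were no enzyme wells and a reference inhibitor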
PNC assembly inh: High Content Assay for Compounds that inhibit the Assembly of the Perinucleolar Compartment; PC3M PTB-GFP, PNC prevalence imaging, 16 h; hits give low values; actives 3.1% (n = 140,000); activity change (PNC), negative = inhibition, % at 10 µM;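 active means readout at or below -70, meaning at least 70% loss of cells showing the perinucleolar compartment, a nuclear body marking cancer cells; inconclusive means readout between -30 and a set limit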;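 further: plate controls were DMSO wells for no effect and camptothecin positive control wells for full effect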
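Compounds are pinned in duplicate onto adhered PC3M cells stably expressing GFP-tagged PTB and incubated 16 h at 37 C. Cells are then fixed, nuclei stained with Hoechst, and PNC-positive cells counted.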
* = called active by the depositor; ? = inconclusive; . = no result shown; [ ] = another dose, or the depositor's remark. Unless noted, the call rests on the fitted dose curve; in most records, active means well fitted inhibition curve with a large enough effect (not every such curve was filed as active); inconclusive means small, poorly fitted or top-dose-only effect, or another doubt; inactive means no such curve, though single readings can be large or run the other way. Unless noted, on the % scale 0 is the no-effect control and ±100 the full control effect.

SMILES	HPGD block	ALDH1A1 inh	PNC assembly inh
COc1ccc(C(=O)C2CCCN(S(=O)(=O)C(C)C)C2)c(C)c1 (stereo not drawn)	.	10%	.
COc1ccccc1-n1c(SCC(N)=O)nc2c(c1=O)SCC2	-10%	?	-16
O=C(COC(=O)CNC(=O)c1ccccc1)Nc1cccc(Br)c1	.	16%	25
CCOC(=O)c1[nH]c2c(c1-c1ccc(OC)cc1)C(=O)CC(c1ccc(OC)c(OC)c1)C2 (stereo not drawn)	-14%	28µM*	40
CCN1C(=O)/C(=C\c2cn(-c3ccccc3)nc2-c2cccnc2)SC1=S	.	1%	.
O=C1CCCC=C1[C@@H](O)CCOCc1ccccc1	.	-6%[13.5 µM]	.
COCCN(C(=O)c1cc(OC)c(OC)c(OC)c1)c1c(N)n(Cc2ccccc2)c(=O)[nH]c1=O	.	9%	.
Cc1ccsc1C(=O)Nc1ccc(F)c([N+](=O)[O-])c1	-18%	-2%	-81*
c1csc(CNc2nc(-c3ccoc3)nc3ccccc23)c1	.	-9%	.
COc1ccc(CCNC(=O)CN2C(=O)NC(C)(c3ccc([N+](=O)[O-])cc3)C2=O)cc1 (stereo not drawn)	.	7%	.
COc1ccccc1CN1CCCC2(CCN(C(=O)c3cc(C(F)(F)F)cc(C(F)(F)F)c3)CC2)C1	-3%	11%	.
Clc1cccc(N/N=C(\Cc2nc3ccccc3[nH]2)c2ccccc2)c1	-9%	?	18
CC(=O)c1ccc(NC(=S)N2c3ccccc3CC2C)cc1 (stereo not drawn)	.	25µM*	.
CCCn1c(-c2ccc(OC)cc2)nc2ccccc21	-17%	?	-26
O=C(CCn1cccc1)Nc1ccc(OC(F)(F)F)cc1	.	-2%	.
CCOC(=O)C(C(C)=O)c1c(Br)c(O)c(O)c2c(C(=O)c3ccc(C)cc3)coc12 (stereo not drawn)	7.9µM*	-3%	43
Cn1c(=O)c2c(nc(NCC3CCCO3)n2Cc2cccc(Br)c2)n(C)c1=O (stereo not drawn)	-8%	9%	-29
COc1cccc(-n2nnc3c(=O)n(Cc4ccccc4F)cnc32)c1	5.6µM*	?	-28
Nc1ccccc1C(=O)/C=C\c1ccc2c(c1)OCO2	.	5%[13.5 µM]	.
CCOC(=O)CN1C(=O)C(O)(CC(=O)c2ccco2)c2ccccc21 (stereo not drawn)	-9%	0.16µM*	?
O=C(CSc1nnc(-c2ccco2)n1Cc1ccccc1)OC1CCCCC1	25µM*	?	-27
CC1(C)OC(=O)C(=NNc2ccc(Br)cc2)C(=O)O1	-15%	13µM*	-19
Cc1ccc(/C=N/N2CCN(Cc3ccccc3)CC2)cc1	.	0%	.
O=C(CSCc1c(F)cccc1Cl)NCc1ccco1	14µM*	?	?
Cn1c(-c2ccc(F)cc2)cnc1NCc1ccc(F)cc1	?	?	10
SMILES	HPGD block	ALDH1A1 inh	PNC assembly inh
COCCCN1CN=C(Nc2nc3ccccc3o2)NC1	.	1%	.
Nc1ccccc1-c1nnc(SCc2ccccc2Cl)[nH]c1=O	-10%	5%	-11
CC1CCC2C(=O)N3C(CCC(C)[C@H]3c3cccc(N4CCCC4=O)c3)C(=O)N2C1c1cccc(N2CCCC2=O)c1 (stereo partly drawn)	.	0%[13.5 µM]	.
COc1ccc(CCNC(=O)COc2ccc(S(=O)(=O)NC3CCCCC3)cc2Cl)cc1	-2%	6%	-21
Cc1ccc(-n2ncc3c(NCc4ccc5c(c4)OCO5)ncnc32)c(C)c1	-14%	?	-26
COc1ccc(S(=O)(=O)N2CCCCC2)cc1	-4%	5%	3
CCN1C(=O)c2cccc3c(S(=O)(=O)Nc4nc(C)cs4)ccc1c23	-21%	3.5µM*	?
COC(=O)c1ccc(C(NC(=O)OCc2ccccc2)/C(=C/[C@@H](C)C(=O)NCCF)c2cccnc2)cc1 (stereo partly drawn)	-16%	9%	.
O=C(Cn1cnc2cc([N+](=O)[O-])ccc2c1=O)NC(c1ccccc1)c1ccccc1	-12%	-7%	14
Cc1ccc(S(=O)(=O)Nc2nc3c(s2)C(=O)CC(C)(C)C3)cc1	.	32µM*	.
CS/C(=C\[N+](=O)[O-])Nc1ccc(F)cc1	-13%	16µM*	-16
O=C(O)c1cccc(CSc2nnc(-c3ccco3)o2)c1	-13%	5%	54
Cc1cc(C(=O)CN2C(=O)NC3(CCCCC3)C2=O)c(C)n1-c1ccc2c(c1)OCO2	-12%	?	-4
